# Laboratory results: PMC8384837, “Expanding the binding specificity for RNA recognition by a PUF domain”
# Experiments:
# Assay in all cases: yeast three-hybrid, YBZ-1, SC-Leu-His + 0.5 mM 3-AT, 4 days
# Details in all cases: tags: N-Gal4 AD-HA kept; label: inside an RPR1-promoter hybrid RNA with tandem MS2 sites; ssRNA
# [1] = target: PUM1 PUF domain R8-WWR (Homo sapiens, UniProt Q14671 828-1176, N1122W;Y1123W;Q1126R)
# Summary of the method: (§1)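 A centromeric plasmid in strain YBZ-1 co-expressed Pumilio-1 PUF domain libraries, randomized at the three base-contacting residues of each repeat, with matching RNA elements; the strain carries a LexA–MS2 coat fusion and a HIS3 reporter. After four days on SC-Leu (input) or SC-Leu-His + 0.5 mM 3-AT (selection), the repeat regions were PCR-amplified and Illumina-sequenced. The interaction score is the log change in variant frequency from input to selection, using log2 and a pseudocount of 1 where absent.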
# [2] = target: PUM1 PUF domain R8-GWN (Homo sapiens, UniProt Q14671 828-1176, N1122G;Y1123W;Q1126N)
# Summary of the method: as §1
# [3] = target: PUM1 PUF domain R3-SPF (Homo sapiens, UniProt Q14671 828-1176, C935S;R936P;Q939F)
# Summary of the method: as §1
# [4] = target: T1, PUM1 PUF domain R6-RYR (Homo sapiens, UniProt Q14671 828-1176, N1043R;Q1047R)
# T1 sequence: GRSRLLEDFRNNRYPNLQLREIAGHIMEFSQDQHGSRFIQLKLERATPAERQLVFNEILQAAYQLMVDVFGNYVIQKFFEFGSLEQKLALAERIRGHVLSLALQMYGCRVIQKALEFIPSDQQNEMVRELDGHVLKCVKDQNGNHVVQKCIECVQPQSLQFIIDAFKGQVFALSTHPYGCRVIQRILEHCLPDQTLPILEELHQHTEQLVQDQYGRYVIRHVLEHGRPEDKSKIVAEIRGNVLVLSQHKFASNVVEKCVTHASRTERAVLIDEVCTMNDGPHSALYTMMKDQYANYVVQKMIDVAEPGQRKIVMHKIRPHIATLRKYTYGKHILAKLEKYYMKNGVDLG
# Summary of the method: as §1
# [5] = target: PUM1 PUF domain R3-PWS (Homo sapiens, UniProt Q14671 828-1176, C935P;R936W;Q939S)
# Summary of the method: as §1
# [6] = target: PUM1 PUF domain R5-RMW (Homo sapiens, UniProt Q14671 828-1176, C1007R;R1008M;Q1011W)
# Summary of the method: as §1
# [7] = target: PUM1 PUF domain R1-TLR (Homo sapiens, UniProt Q14671 828-1176, S863T;R864L;Q867R)
# Summary of the method: as §1
# [8] = target: PUM1 PUF domain R1-YCR (Homo sapiens, UniProt Q14671 828-1176, S863Y;R864C;Q867R)
# Summary of the method: as §1
sequence,measurement,setting,value
GGCUAGAACUAGUGGAUCCCCCGGCGCCCGGCGGCUCGAGCCCGGGUAAGCGUAAAUAGUCUGCAUGCCGCCGGGCGCCAUGCCUGCAGGUCGACUCUAGAAAACAUG,binding signal,[1],4.84 log2 enrichment (interaction score)
same,binding signal,[2],5.24 log2 enrichment (interaction score)
GGCUAGAACUAGUGGAUCCCCCGGCGCCCGGCGGCUCGAGCCCGGGUAAGUGUAAAUAGUCUGCAUGCCGCCGGGCGCCAUGCCUGCAGGUCGACUCUAGAAAACAUG,binding signal,[1],4.62 log2 enrichment (interaction score)
same,binding signal,[3],4.55 log2 enrichment (interaction score)
same,binding signal,[2],3.4 log2 enrichment (interaction score)
same,binding signal,[4],3.26 log2 enrichment (interaction score)
same,binding signal,[5],4.23 log2 enrichment (interaction score)
GGCUAGAACUAGUGGAUCCCCCGGCGCCCGGCGGCUCGAGCCCGGGUAAGUGUAAUUAGUCUGCAUGCCGCCGGGCGCCAUGCCUGCAGGUCGACUCUAGAAAACAUG,binding signal,[3],2.3 log2 enrichment (interaction score)
same,binding signal,[5],1.88 log2 enrichment (interaction score)
GGCUAGAACUAGUGGAUCCCCCGGCGCCCGGCGGCUCGAGCCCGGGUAAGUGAAAAUAGUCUGCAUGCCGCCGGGCGCCAUGCCUGCAGGUCGACUCUAGAAAACAUG,binding signal,[4],1.38 log2 enrichment (interaction score)
GGCUAGAACUAGUGGAUCCCCCGGCGCCCGGCGGCUCGAGCCCGGGUAAGUGUCAAUAGUCUGCAUGCCGCCGGGCGCCAUGCCUGCAGGUCGACUCUAGAAAACAUG,binding signal,[6],3.01 log2 enrichment (interaction score)
GGCUAGAACUAGUGGAUCCCCCGGCGCCCGGCGGCUCGAGCCCGGGUAAGUGUUAAUAGUCUGCAUGCCGCCGGGCGCCAUGCCUGCAGGUCGACUCUAGAAAACAUG,binding signal,[6],0.73 log2 enrichment (interaction score)
GGCUAGAACUAGUGGAUCCCCCGGCGCCCGGCGGCUCGAGCCCGGGUAAGUGUAAAUCGUCUGCAUGCCGCCGGGCGCCAUGCCUGCAGGUCGACUCUAGAAAACAUG,binding signal,[7],4.21 log2 enrichment (interaction score)
same,binding signal,[8],7.03 log2 enrichment (interaction score)
GGCUAGAACUAGUGGAUCCCCCGGCGCCCGGCGGCUCGAGCCCGGGUAAGUGUAAAUUGUCUGCAUGCCGCCGGGCGCCAUGCCUGCAGGUCGACUCUAGAAAACAUG,binding signal,[7],1.83 log2 enrichment (interaction score)
same,binding signal,[8],7.79 log2 enrichment (interaction score)
